Laboratory results as given in the supplement of paper PMC3334620.
The full ranking holds about 33,000 sequences; the median of “E-score (-0.5 to 0.5)” is about -0.056, and the highest 2% start at about 0.38. The list comes from a sample in which the highest values are over-represented; it also holds similar and randomly drawn sequences.

The sequences below were run against Stb4 (UniProt P50104) (assay: PBM E-score (8-mer binding enrichment) (E-score (-0.5 to 0.5)); higher = stronger / more preferred TF binding). Details: protein concentration: 200 nM; construct: GST-DNA-binding domain.
UniProt P50104, sequence (P50104 whole entry, the tested form may be a part): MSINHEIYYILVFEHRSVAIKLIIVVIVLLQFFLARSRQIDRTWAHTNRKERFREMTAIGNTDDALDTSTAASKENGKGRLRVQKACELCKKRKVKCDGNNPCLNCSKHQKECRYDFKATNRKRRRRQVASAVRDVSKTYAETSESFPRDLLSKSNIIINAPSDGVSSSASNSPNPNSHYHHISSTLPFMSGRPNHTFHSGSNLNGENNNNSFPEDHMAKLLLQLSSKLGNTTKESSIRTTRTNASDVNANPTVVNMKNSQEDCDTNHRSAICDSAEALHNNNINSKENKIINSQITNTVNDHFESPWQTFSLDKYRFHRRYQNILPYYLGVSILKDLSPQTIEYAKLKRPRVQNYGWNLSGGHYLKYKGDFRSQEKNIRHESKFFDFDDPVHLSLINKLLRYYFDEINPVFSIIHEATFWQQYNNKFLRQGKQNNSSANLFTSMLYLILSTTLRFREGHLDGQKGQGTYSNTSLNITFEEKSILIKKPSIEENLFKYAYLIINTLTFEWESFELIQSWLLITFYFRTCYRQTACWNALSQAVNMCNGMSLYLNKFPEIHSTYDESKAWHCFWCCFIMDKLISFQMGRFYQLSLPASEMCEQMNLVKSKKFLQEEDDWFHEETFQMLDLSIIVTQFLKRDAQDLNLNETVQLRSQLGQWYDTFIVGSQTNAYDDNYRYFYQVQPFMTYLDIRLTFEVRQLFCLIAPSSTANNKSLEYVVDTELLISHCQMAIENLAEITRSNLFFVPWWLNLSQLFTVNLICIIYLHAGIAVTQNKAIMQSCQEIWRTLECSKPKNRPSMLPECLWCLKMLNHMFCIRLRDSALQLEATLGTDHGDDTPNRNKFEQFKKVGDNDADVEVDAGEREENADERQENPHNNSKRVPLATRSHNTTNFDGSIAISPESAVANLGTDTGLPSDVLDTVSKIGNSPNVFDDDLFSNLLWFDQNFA
Procedure, shortened: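 Universal all-10-mer Agilent arrays, double-stranded by primer extension on fresh or once-stripped slides, were probed with about 100-200 nM GST-tagged yeast transcription factors made by PURExpress. Fluorescent anti-GST detected bound protein, and masliner normalised the scans. E-scores from the Universal PBM Analysis Suite were given to each ungapped eight-base word pooled with its reverse complement.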

First: CTACTGCA
Second: CTACTGAC
The “PBM E-score” value of the first is lower: -0.329 for the first, -0.0845 for the second.

Compared with CTTAGAAC, GTCCTCGA is lower in “PBM E-score” value: -0.0637 for the first, -0.228 for the second.

Compared with AAGCAAAC, ATCCGGGG is higher in “PBM E-score” value: -0.0582 for the first, 0.398 for the second.

Going from ATCCGGGA to ATCCGGCA, the “PBM E-score” value rises from 0.368 to 0.38.

First: CTCCGGGC
Second: AGCCGGGC
The “PBM E-score” value of the first is lower: 0.131 for the first, 0.166 for the second.

Compared with ATCCGGGC, ATCCGGCG is lower in “PBM E-score” value: 0.405 for the first, 0.368 for the second.

Compared with AACCGGGG, ATCCGGCC is higher in “PBM E-score” value: 0.164 for the first, 0.394 for the second.

Compared with AATATAAC, CGTCTCAG is lower in “PBM E-score” value: 0.109 for the first, -0.235 for the second.

Going from CGGAACCG to CGGAACCA, the “PBM E-score” value rises from 0.407 to 0.41.

Compared with AGGAACCG, TGGAACCA is lower in “PBM E-score” value: 0.263 for the first, 0.0635 for the second.

First: GGGAACCA
Second: CGGAACCC
The “PBM E-score” value of the first is lower: -0.0292 for the first, 0.359 for the second.

Going from CCGAACCG to CCGAACCA, the “PBM E-score” value falls from 0.447 to 0.356.

Going from CCGAACCC to CATTCTCA, the “PBM E-score” value falls from 0.37 to 0.0317.

First: CAATGTCC
Second: AAATGCGC
The “PBM E-score” value of the first is higher: 0.00172 for the first, -0.041 for the second.

Compared with CTGCCGCA, ATGCCAAA is lower in “PBM E-score” value: 0.0287 for the first, -0.302 for the second.

Compared with ATGCCGCA, ATGCCGTG is lower in “PBM E-score” value: 0.0956 for the first, 0.00847 for the second.

First: CTGCCGAC
Second: GTGCCGAA
The “PBM E-score” value of the first is lower: 0.331 for the first, 0.441 for the second.

First: ATGCCGAC
Second: GTGCCAAA
The “PBM E-score” value of the first is higher: 0.333 for the first, -0.0603 for the second.

Compared with ATGCCGAA, CTGCCGAA is lower in “PBM E-score” value: 0.433 for the first, 0.411 for the second.

Going from GGGCCGAA to ATGCCGAG, the “PBM E-score” value rises from 0.314 to 0.423.

Going from GCAAGTGA to CTCGCGAG, the “PBM E-score” value rises from -0.0836 to -0.0385.

Compared with GTAAGTAC, AGCGACCC is higher in “PBM E-score” value: 0.00926 for the first, 0.0831 for the second.

First: ATGGTCGC
Second: CGTTAGCA
The “PBM E-score” value of the first is lower: -0.0565 for the first, -0.0245 for the second.

First: ACAGGCAT
Second: GAAGCCCA
The “PBM E-score” value of the first is lower: -0.242 for the first, -0.1 for the second.

First: CAAGCCGA
Second: AAAGCCGA
The “PBM E-score” value of the first is lower: 0.297 for the first, 0.322 for the second.

Compared with GAAGCCGC, TAAGCCGA is higher in “PBM E-score” value: 0.193 for the first, 0.392 for the second.

Going from GAAGCCGA to ACGATTGG, the “PBM E-score” value falls from 0.401 to -0.176.

First: CCACGGCG
Second: GCACGGCA
The “PBM E-score” value of the first is lower: -0.0429 for the first, 0.109 for the second.

Going from ACTCGGCC to TCTCGGCA, the “PBM E-score” value rises from 0.232 to 0.446.

Going from CCTCGGCG to ACTCGGCA, the “PBM E-score” value rises from 0.411 to 0.428.

Compared with GCTCGGCA, GCTCGGCC is lower in “PBM E-score” value: 0.443 for the first, 0.289 for the second.

Going from AATCGGCA to CATCGGCG, the “PBM E-score” value falls from 0.32 to 0.165.

Going from TCACGGCA to ACTCGGCG, the “PBM E-score” value rises from 0.114 to 0.326.

First: ACGACGTC
Second: ATTGGGGA
The “PBM E-score” value of the first is higher: -0.148 for the first, -0.245 for the second.

Going from AGATACTG to ACCAGCCG, the “PBM E-score” value rises from -0.169 to 0.256.

First: AGATGAAG
Second: AGCTAAGA
The “PBM E-score” value of the first is lower: -0.0847 for the first, -0.055 for the second.

Going from AAGCCAAG to CCCGCATC, the “PBM E-score” value rises from -0.0879 to 0.101.

Going from ACATAGAG to GAGAAATC, the “PBM E-score” value rises from -0.166 to 0.0628.

Going from AATCGGCT to ACTCGGCT, the “PBM E-score” value rises from 0.344 to 0.414.

First: CCTCGGCA
Second: CGTCGGCA
The “PBM E-score” value of the first is higher: 0.461 for the first, 0.38 for the second.

Compared with ACTCGTCT, CCTCGGCC is higher in “PBM E-score” value: -0.126 for the first, 0.313 for the second.

Compared with GAGTCCCC, ACGTGATA is lower in “PBM E-score” value: -0.0682 for the first, -0.167 for the second.

First: CCCTGACC
Second: CCAGACTC
The “PBM E-score” value of the first is higher: 0.0155 for the first, -0.0717 for the second.

First: GAAACAGA
Second: AGACGAAG
The “PBM E-score” value of the first is higher: -0.0644 for the first, -0.0901 for the second.

First: AGCCGTAT
Second: CACCGAAA
The “PBM E-score” value of the first is lower: 0.0974 for the first, 0.201 for the second.

Going from CGCCGAAG to AGCCGAAG, the “PBM E-score” value rises from 0.372 to 0.391.

Going from GACCGAAA to TACCGAAA, the “PBM E-score” value rises from 0.255 to 0.385.

Compared with CGCCGAAC, AGCCGACT is lower in “PBM E-score” value: 0.366 for the first, 0.261 for the second.

Compared with AGCCGAAT, AGCCGAAC is lower in “PBM E-score” value: 0.426 for the first, 0.411 for the second.

Going from GGCCGAAC to GAGCCGTA, the “PBM E-score” value falls from 0.313 to 0.191.

Compared with AGCCCGTC, ATGATTCG is higher in “PBM E-score” value: -0.0989 for the first, 0.0336 for the second.

Compared with GGGTCTAA, AAAGCTCA is lower in “PBM E-score” value: -0.0158 for the first, -0.202 for the second.

First: CTGCAGTA
Second: AATCAGGC
The “PBM E-score” value of the first is lower: -0.353 for the first, -0.174 for the second.

First: TGCCGACA
Second: GGCCGAAA
The “PBM E-score” value of the first is higher: 0.359 for the first, 0.319 for the second.

First: AGCCGAAA
Second: TGCCGAAA
The “PBM E-score” value of the first is lower: 0.425 for the first, 0.444 for the second.

Compared with CGCCGAAA, TGACGAAA is lower in “PBM E-score” value: 0.34 for the first, -0.207 for the second.

First: AACAGGAA
Second: AGCACAAC
The “PBM E-score” value of the first is lower: -0.219 for the first, 0.0479 for the second.
